# According to PubChem BioAssay AID1347120 (National Center for Advancing Translational Sciences (NCATS), 2019):
# In all, about 390,000 compounds went through this assay and about 930 (0.24%) were called active. About 5% were inconclusive and are not listed. This excerpt belongs to a sample that is enriched for actives. A number with no mark means an inactive call. Calls come from the whole dose curve; as a rule, active = well fitted activation curve with a large enough effect; inconclusive = small, poorly fitted or top-dose-only effect; inactive = no such curve, though single readings can be large or run the other way.
# Assay: qHTS for Suppressors of FUS Proteinopathy: Primary screen using FUS-linked yeast assay; note: nearly all actives have a fitted effect of over 55% in size;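 for growth rescue (activation): plate controls were DMSO vehicle for no effect and reference control for full effect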
# Details: S. cerevisiae FUS-expressing, OD600, 24 h; Potency: growth rescue; series mostly up to 76.6 µM; growth rescue (activation): at the top concentration
# Source text: Several widespread neurodegenerative diseases, including Alzheimer disease, Huntington disease, Frontotemporal Lobar Degeneration (FTLD) and Amyotrophic Lateral Sclerosis (ALS), share a common pathological feature, namely accumulation of specific protein aggregates in diseased tissue. These diseases which is associated with protein misfolding (proteinopathies) have become increasingly problematic as the population ages and life expectancies are extended. Most proteinopathies are currently incurable, a situation confounded by the fact that the basis of neurodegeneration is generally poorly understood. There exists urgent and significant need to find therapeutics that can inhibit the toxicity associated with protein aggregation. A novel approach to understand the underlying mechanisms of neurodegenerative diseases has recently emerged in which the disease conditions are modeled in the yeast (Saccharomyces cerevisiae), a tractable eukaryotic organism with conserved protein quality control mechanisms. Yeast offers quick and reliable genetic manipulations and can be easily tailored to high-throughput screening (HTS).
# For this project, a yeast model of the FUS proteinopathies (a spectrum of neurodegenerative diseases that include ALS and a subtype of FTLD) was generated and employed. The cytoplasmic accumulation of the DNA/RNA-binding protein FUS (also known as TLS) is causative to both familial and sporadic forms of ALS and FTLD. This yeast model recapitulates neuronal pathology by showing severe cytotoxicity associated with cytoplasmic accumulation of FUS aggregates and a specific interaction between FUS and TDP-43, another ALS-associated protein. […] Specifically, the cellular accumulation of misfolded FUS that disrupts RNA homeostasis in both yeast and higher eukaryotes. This model was validated to be suitable for quantitative HTS (qHTS) use for finding genetic or chemical factors that restore growth. […] Identified compounds that inhibits FUS-yeast toxicity is flagged, re-acquired, and validated for further investigation and optimization.
# NIH Chemical Genomics Center [NCGC]
# NIH Molecular Libraries Probe Production Centers Network [MLPCN]
# Assay Submitter (PI): Frank Shewmaker PhD, Uniformed Services University of the Health Sciences
# Compound CP55940 was used as the positive control. Column 1 was treated with CP55940 titration from 92uM (final concentration, 1:2 dilution), while Column 2 was treated with top dose 92uM. Columns 3 and 4 were treated with DMSO only as negative control to assess background and noise signal.
# Four hundred fifty microliter of cultured yeast (in 20mL rich medium) provided by Dr. Shewmaker lab was incubated at 30C at 99% humidity for 3hr. The culture was then spun down at 4000rpm for 5min and the cell pellet was resuspended in 2mL of Sdmin Media + ALU(330) + 2.5% Raffinose. One hundred microliter of the suspension was added to 900uL of water and OD of the solution was obtained. Twenty mL of responding medium (provided by Shewmaker lab) + 2.5% raffinose was added to ensure cell density of 0.1; the solution was incubated overnight. Working cell solution (FUS-yeast in Sdmi + Sdmi + 1X ALU + 2% galactose media) was prepared (final OD at 0.005) and 3uL was dispensed in a 1536-well Aurora high based clear bottom assay plates. Controls and library compounds (at various final concentrations from 40uM to 0.32uM) were added using a 1536-well pin array using the Kalypsys pin-tool. The plates were then incubated for 24hrs in a cell-culture incubator (30C; 99% humidity). Absorbance at 600nm was then read using the PerkinElmer ViewLux plate reader.
# Potency is the fitted concentration of half-maximal effect.
SMILES,growth rescue (activation),Potency
COC(=O)[C@@]12CCCCC=C1N(CCc1ccc(Cl)cc1)C(=O)[C@H]2CC(=O)NCc1ccc(OC)c(OC)c1,39.4%,–
C#CCOCCOCCOCCNc1nc(N2CCN(C(=O)C([C@@H](C)CC)n3cc(C(N)COC(=O)C(F)(F)F)nn3)CC2)nc(N2CCN(C(=O)[C@H](CCCCN)n3cc(C(N)CC(C)C)nn3)CC2)n1 (stereo not given in full),29.1%,–
C#CCOCCOCCOCCNc1nc(N2CCN(C(=O)CCCCCCCCCCNC(=O)[C@H](CCCCN)n3cc(C)nn3)CC2)nc(N2CCN(C(=O)CCCCCCCCCCNC(=O)[C@H](CO)n3cc(CCCSC)nn3)CC2)n1,–,11.2 µM (active)
COc1cccc(CNC(=O)c2ccc3c(c2)sc2nc(-c4cccc(OC)c4)cn23)c1,11.4%,–
CC(C)(C)c1ccc(C(=O)Nc2ccc3c(c2)CCCN3C(=O)c2cccs2)cc1,41.4%,–
CCOC(=O)C1=C(C)Nc2sc(C(=O)c3ccc(Br)cc3)c(N)c2C1c1ccc(C(=O)OC)cc1 (stereo not given),–,31.6 µM (active)
O=C(CN1CCOCC1)Nc1c(Cl)cc(Cl)cc1Cl,-45.1%,–
Cc1oc2ccc(O)c(CN3CCC(C)CC3)c2c1C(=O)Nc1ccccc1,0.0169%,–
CN1CCN(C2(CNC(=O)COc3ccc(C(C)(C)C)cc3)CCCCC2)CC1,20.4%,–
CSc1ncc(Cl)c(C(=O)Nc2ccc(S(=O)(=O)N3CCCC(C)C3)cc2)n1 (stereo not given),2.88%,–
CCCCOc1ccc(C(=O)N2CC(=O)Nc3ccc(Br)cc3C2c2ccc(F)cc2)cc1 (stereo not given),41.7%,–
CCc1ccc(S(=O)(=O)c2nnn3c2nc(NCc2ccccc2OC)c2cc(Cl)ccc23)cc1,-7.06%,–
CCC(=O)N1CCc2cc(Br)cc(S(=O)(=O)CCC(=O)N3CCN(c4ccc(F)cc4)CC3)c21,1.9%,–
CCCCn1c(N)c(N(CCC(C)C)C(=O)COC(=O)c2ccc(CC)cc2)c(=O)[nH]c1=O,35.6%,–
Cc1cccc(NC(=O)c2ccc(F)c(S(=O)(=O)N(C)C3CCCCC3)c2)c1,35.4%,–
CC(C)(C)c1ccc(S(=O)(=O)Nc2ccc(O)c(Sc3nc4ccccc4s3)c2)cc1,9.07%,–
CCOC(=O)C1=C(c2ccccc2)Nc2ncnn2C1c1ccc(Cl)cc1 (stereo not given),-5.79%,–
COc1ccc(-c2cc(-c3nc(-c4cc(OC)c(OC)c(OC)c4)no3)[nH]n2)c(OC)c1,17.9%,–
CC(C)c1ccc(NC(=O)c2ccc3c(O)c(S(=O)(=O)c4ccccc4)c(=O)[nH]c3c2)cc1,-2.38%,–
COC(=O)[C@]12C[C@H](CC(=O)N3CCOCC3)C(=O)N(Cc3ccc(Cl)cc3Cl)C1=C[C@H](COCc1ccccc1)O[C@@H]2C,10.6%,–
CCOc1ccc(N=Cc2c(O)n(-c3cccc(C)n3)c(=O)c3ccccc23)cc1,–,8.91 µM (active)
COc1ccc(-c2cn3c(n2)sc2cc(C(=O)Nc4ccc(F)cc4)ccc23)cc1,0.0987%,–
CCN(c1ncnc2c1cnn2-c1ccc(C)cc1)C1CCCCC1,-6.13%,–

SMILES,growth rescue (activation),Potency
Cc1c(C(=O)N2CCCC2)oc2c1-c1nn(CC(=O)NCc3ccc(OC(C)C)cc3)cc1CC2,31.1%,–
CCCN1CCN(CCCNC(=O)c2cnn(-c3ccc(C)cc3)c2-n2cccc2)CC1,6.69%,–
CCOC(=O)C1CCCN(C(=O)c2ccc3c(c2)sc2nc(-c4ccc(CC)cc4)cn23)C1 (stereo not given),19.2%,–
COc1ccc(-c2onc(C)c2C)cc1S(=O)(=O)NCCc1ccccc1,10.1%,–
COC(=O)c1ccccc1NC(=O)c1ccc2c(=O)n3c(nc2c1)CCCCC3,16.4%,–
CC(C)(C)OC(=O)C[C@@H]1C/C=C\C[C@@H](CC(=O)N[C@H](CO)Cc2ccccc2)C(=O)NC[C@@H](c2ccccc2)OC1=O,25.1%,–
CCCn1c2ccccc2c2cnn(CC(=O)NCC3CCN(Cc4ccc(C)cc4)CC3)c(=O)c21,-0.459%,–
CC(C)(C)OC(=O)C[C@@H]1C/C=C\C[C@@H](CC(=O)N[C@H](CO)Cc2ccccc2)C(=O)NCCOC1=O,13.5%,–
CCOc1ccc(C2CC(=O)c3c([nH]c(C(=O)OCc4ccccc4)c3C)C2)cc1 (stereo not given),1.74%,–
CC1CCC(N2CC(=O)N(CCC3=CCCCC3)C(c3ccc(F)cc3)C2=O)CC1 (stereo not given),20.9%,–
CCN(CCCNC(=O)c1cc(Nc2ccc(OC)cc2)nc2ccccc12)c1cccc(C)c1,2.94%,–
Cc1cc(/C=N/NC(N)=O)c(C)n1C1CCCCC1,–,22.4 µM (active)
CC(=O)c1cccc(Nc2ccc3cc(S(=O)(=O)N4CCC(C)CC4)ccc3n2)c1,-8.08%,–
COC(=O)c1ccc(NC(=O)CCc2c(C)nn(-c3ccc(N4CCCC4)nn3)c2C)cc1,14.5%,–
CC1C(=O)Nc2ccc(S(=O)(=O)N3CCN(c4ccccc4F)CC3)cc2NC1=O (stereo not given),-20%,–
CC(C)Cc1ccc(-c2cc3nc(NCc4cccc(Cl)c4)ccn3n2)cc1,-4.06%,–
COc1ccc2c(c1)Cc1sc(NC(=O)c3ccccc3Br)nc1-2,–,28.2 µM (active)
CCOC(=O)C1=C(C)NC2=C(C(=O)CC(C)(C)C2)C1c1ccsc1 (stereo not given),13.7%,–
CN(c1ccccc1)S(=O)(=O)c1ccc(NC(=O)COc2ccccc2)cc1,17.1%,–
CCCNC(=O)C1CCN(c2nc3ccc(C)cc3[nH]2)CC1,4.98%,–
CON(C)S(=O)(=O)c1ccc2c(c1)NC(=O)C1CCCN21 (stereo not given),–,28.2 µM (active)
COc1cc(NC(=O)C2=CC(c3ccc(C)cc3)=NS(=O)(=O)N2C)cc(OC)c1OC,-8.13%,–
